Only some compounds are listed: those with a hit (about 1.6% of all), similar ones and a draw of the others.
KCNQ2 inh: inhibitors of rat KCNQ2 potassium channel | CHO-K1 KCNQ2, FluxOR thallium flux, 20 min; active compounds read low | B-score at 10 µM | hit rate 1.1% among 310,000;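 active = fluorescence ratio B-score at most minus 3 library SDs, with starting brightness B-score within 2 library SDs, cut at about -5.5 in these data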
KCNQ2 pot: KCNQ2 (rat) channel potentiation. O88943. CHO-K1 KCNQ2, FluxOR thallium flux fluorescence; active compounds read high. B-score at 10 µM. hit rate 0.54% among 310,000. AID 2239;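 active = fluorescence ratio B-score at least 3 SD of library B-scores, with initial fluorescence B-score within 3 of them, cut at about 5.3 in these data; same plate scores as AID 2156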;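 also: B-score of peak minus minimum over baseline fluorescence ratio after K+ and Tl+ stimulus; positive B-score means potentiation of KCNQ2 with more thallium influx and brighter signal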
Kir21 confirm: confirmation of mouse Kir2.1 potassium channel inhibitors. AID 2032. shares compounds with KCNQ2 pot. Tl flux remaining, % of negative control (active compounds read low), % at 10 µM. Kir2.1-expressing cells, FluxOR thallium flux fluorescence; active compounds read low. hit rate 41% among 2,300;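 active = Primary-screen hit whose thallium flux fell at least 3 control SD below untreated wells in both duplicates, with normal baseline fluorescence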;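 also: 0% = blank wells without stimulus and 100% = stimulated no-compound controls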
HEK293 Tl flux: counter-screen for Kir2.1 inhibitors: effect in parental HEK293 cells | FluxOR signal as % of negative control (100 = no effect), % at 10 µM | hit rate 19% among 2,300 | shares compounds with KCNQ2 pot | FluxOR thallium flux fluorescence; 0% = unstimulated blank wells;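 active = dye signal at least 3 control SD above or below untreated wells in both duplicates, raw fluorescence within 3, either direction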;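 also: percent is based on the flux ratio of peak minus minimum fluorescence over baseline F0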
CHO-K1 ctr: parental CHO-K1 activity in KCNQ2 potentiator counter-screen; activity increase over 3SD of controls, % at 10 µM; parental CHO-K1 cells, FluxOR thallium flux fluorescence; zero = vehicle mean+3SD, 100% = vehicle-minus-blank window; shares compounds with KCNQ2 pot; hit rate 43% among 1,200;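 active = signal rise of at least 3 SD above the untreated control mean, in both duplicate wells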;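 also: counter screen of KCNQ2 potentiator hits so any rise reflects channel-independent effects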
KCNQ1 pot spec: human KCNQ1 counter-target activity of KCNQ2 potentiators | shares compounds with KCNQ2 pot | CHO KCNQ1 stable, FluxOR thallium flux fluorescence; beyond 3SD, as % of vehicle-control signal | activation over 3SD threshold, % at 10 µM | hit rate 28% among 1,200 | AID 2283;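 active = fluorescence ratio rise of at least 3 SD of vehicle wells above their mean, in both replicate wells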;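 also: 0% = vehicle mean plus 3 SD and 100% = vehicle minus unstimulated blank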
KCNQ2 pot confirm: confirmation of rat KCNQ2 potassium channel potentiators | shares compounds with KCNQ2 pot | CHO-KCNQ2 cells, FluxOR thallium flux fluorescence | potentiation, less the hit threshold, % at 10 µM | hit rate 68% among 1,200;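 active = fluorescence ratio rising 3 SD or more over the vehicle control mean in both replicates, plus primary screen hit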;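 also: peak minus minimum thallium fluorescence divided by baseline after K/Tl stimulus; 0% = vehicle mean plus 3 SD and 100% = vehicle minus unstimulated blank difference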
Kir2-1 sel: selectivity of KCNQ2 potentiators: effect on mouse Kir2.1; activity over 3SD threshold, % at 10 µM; AID 2345; hit rate 2% among 1,200; shares compounds with KCNQ2 pot; HEK293 Kir2.1, FluxOR thallium flux fluorescence;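 active = fluorescence ratio rise of at least 3 SD above the vehicle-control mean, seen in both replicates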;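 also: 0% = vehicle mean plus 3 SD and 100% = vehicle minus no-stimulus blank window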
KCNQ2 W236L MoA: potentiates the retigabine-insensitive rat KCNQ2 W236L mutant channel; shares compounds with KCNQ2 pot; current increase over 3SD of negative controls (%), active compounds read high, % at 25 µM; CHO KCNQ2-W236L, automated patch clamp current; hit rate 10% among 940;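 active = current increase at least 3 SD of the untreated controls above them in both duplicate recordings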
Target sequence (O88943 whole entry W236L, looked up): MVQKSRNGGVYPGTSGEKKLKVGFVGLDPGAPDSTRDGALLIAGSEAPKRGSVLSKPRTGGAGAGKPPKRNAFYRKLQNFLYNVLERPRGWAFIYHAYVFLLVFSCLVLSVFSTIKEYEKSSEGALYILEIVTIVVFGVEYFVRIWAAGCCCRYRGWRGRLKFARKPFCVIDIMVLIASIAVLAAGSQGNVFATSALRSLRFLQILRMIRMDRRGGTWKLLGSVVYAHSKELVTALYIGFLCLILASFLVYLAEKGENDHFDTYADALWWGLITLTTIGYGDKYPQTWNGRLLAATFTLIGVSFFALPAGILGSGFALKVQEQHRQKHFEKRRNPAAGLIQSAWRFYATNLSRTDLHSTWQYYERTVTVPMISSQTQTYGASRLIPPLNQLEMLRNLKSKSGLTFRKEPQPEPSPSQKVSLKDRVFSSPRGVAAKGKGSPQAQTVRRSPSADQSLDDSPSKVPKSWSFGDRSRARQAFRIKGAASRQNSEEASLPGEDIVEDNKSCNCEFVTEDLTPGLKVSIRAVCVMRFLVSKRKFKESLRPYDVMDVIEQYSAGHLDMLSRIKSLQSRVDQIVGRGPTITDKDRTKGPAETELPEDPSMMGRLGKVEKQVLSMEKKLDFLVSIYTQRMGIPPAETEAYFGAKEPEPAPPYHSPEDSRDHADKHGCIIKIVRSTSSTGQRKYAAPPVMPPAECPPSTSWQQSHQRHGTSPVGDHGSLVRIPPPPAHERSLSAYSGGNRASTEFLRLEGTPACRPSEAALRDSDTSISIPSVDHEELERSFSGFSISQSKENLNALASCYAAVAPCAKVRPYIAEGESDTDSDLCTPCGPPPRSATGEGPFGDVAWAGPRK
Active calls of the source: *; i = inactive; x = no result shown.

SMILES	KCNQ2 inh	KCNQ2 pot	Kir21 confirm	HEK293 Tl flux	others
COc1ccccc1-c1c(C)oc2cc(OC(=O)c3ccco3)ccc2c1=O	i	0.01	70%*	i
O=C(Nc1ccc(F)cc1)c1sc(Cl)nc1-c1ccccc1	i	x	x	x
Cc1c(F)cccc1NC(=O)c1ccc2c(c1)CCN2S(C)(=O)=O	i	x	x	x
CCOC(=O)c1c(NC(=O)CN2CCN(C(=O)c3ccco3)CC2)sc2c1CCCC2	i	0.34	i	i
Cc1cccc(OCC(O)Cn2c(=N)n(Cc3ccccc3)c3ccccc32)c1 (stereo not given)	i	x	32%*	i
Cc1ccc(S(=O)(=O)N(C)C)cc1NC(=O)CN1C(=O)NC(Cc2ccccc2)C1=O (stereo not given)	i	x	x	x
C=CCn1c(SC/C=C/c2ccccc2)nnc1-c1sc(N)nc1C	i	x	60%*	i
CCOCCCNC(=O)c1cc2c(-c3ccc(Cl)cc3)nn(C)c2s1	i	0.84	x	x
COc1cccc2sc(Nc3nc(-c4ccccn4)cs3)nc12	i	21*	i	i	CHO-K1 ctr=-10;KCNQ1 pot spec=-13;KCNQ2 pot confirm=-89;Kir2-1 sel=-45;KCNQ2 W236L MoA=i
Fc1ccc(Nc2nnc(C(F)(F)F)s2)cc1Cl	i	7.2*	i	i	CHO-K1 ctr=-4;KCNQ1 pot spec=76*;KCNQ2 pot confirm=16*;Kir2-1 sel=-30;KCNQ2 W236L MoA=i
CC(CCc1ccccc1)NC(=S)NC(=O)c1ccco1 (stereo not given)	i	5.6*	i	183%*	CHO-K1 ctr=-26;KCNQ1 pot spec=-14;KCNQ2 pot confirm=-3;Kir2-1 sel=-36;KCNQ2 W236L MoA=i
Cc1ccc(NC2CCCN(C(=O)CSc3ccccn3)C2)cc1C (stereo not given)	i	x	x	x
CCCCCn1nc(C(=O)N(CCOC)c2c(N)n(CCCC)c(=O)[nH]c2=O)c2ccccc2c1=O	i	x	x	x
CCOC(=O)C1=NNC(C(=O)c2ccccc2)C1c1ccc(C)cc1 (stereo not given)	i	x	x	x
CNC(=O)c1ncnnc1N(C)C(=O)NCc1ccccc1	i	9.8*	i	i	CHO-K1 ctr=0.9*;KCNQ1 pot spec=-21;KCNQ2 pot confirm=-13;Kir2-1 sel=-40
COC(=O)C1=NN(C(=O)c2ccccc2)C(C)(O)C1 (stereo not given)	i	1.5	x	x
COc1ccc(NC(=O)c2cccc(N3C(=O)C4CC=C(C)CC4C3=O)c2)c(OC)c1 (stereo not given)	i	x	x	x
Cc1ccc(NC(=O)CSCC(=O)N2CCCc3ccccc32)cc1	i	x	x	x
COc1ccc(-c2csc(NC(=O)c3ccccc3F)c2C(=O)O)cc1	i	0.92	x	x
CC(C)(C)Cc1nc2ccccc2n1CCc1ccccc1	i	x	53%*	i
COc1ccc2c(c1)CCCN2C(N)=Nc1ccc(Cl)cc1	i	1.1	37%*	i
COc1ccc(Br)cc1S(=O)(=O)N1CC(C)OC(C)C1 (stereo not given)	i	2.9	56%*	i
CCCc1nc(SCC(=O)NCc2ccco2)c2c(=O)n(C)c(=O)n(C)c2n1	i	2.5	x	x
CC1CN(C(=O)CCC(=O)NC2CCCCC2)c2ccccc2S1 (stereo not given)	i	x	x	x
Cc1cccc(NC(=O)C2(c3ccccc3)CC2(Cl)Cl)c1 (stereo not given)	i	x	x	x
SMILES	KCNQ2 inh	KCNQ2 pot	Kir21 confirm	HEK293 Tl flux	others
COc1ccc(-n2ncc3c(=O)n(Cc4c(F)cccc4Cl)cnc32)cc1	i	x	x	x
CCOC(=O)C1=C(COC(=O)Cc2ccccc2)NC(=O)NC1C (stereo not given)	i	1.5	x	x
CCOc1cc(/C=C2\C(=O)ON=C2c2ccccc2)cc(Br)c1O	i	2	i	46%*
CCCCCCCNC(=O)C1(CC2CC(c3cccc(Br)c3)=NO2)CCN(C(=O)c2ccccc2)CC1 (stereo not given)	i	x	x	x
CC1CCCCN1C(=O)CN1CCC(c2nc3ccc(Cl)cc3[nH]2)CC1 (stereo not given)	i	x	x	x
O/N=C/c1ccc2ccccc2n1	i	x	x	x
CCOC(=O)C1CCCCN1S(=O)(=O)c1cc2c(cc1C)NC(=O)CO2 (stereo not given)	i	x	x	x
Cc1ccccc1Nc1nc(NCc2ccco2)c2ccccc2n1	-6.3*	-6.3	16%*	i
O=C(NCc1ccc2c(c1)OCO2)NC1CCCCC1	i	5.7*	i	i	CHO-K1 ctr=38*;KCNQ1 pot spec=-10;KCNQ2 pot confirm=-19;Kir2-1 sel=-23
CCOC(=O)Cn1c(=N)n(CCOc2ccc3ccccc3c2)c2ccccc21	i	x	28%*	i
Cc1ccc(C)c(S(=O)(=O)N2CCN(C(=O)c3ccnn3C)CC2)c1	i	x	x	x
Cc1ccccc1Cn1nc(C)c(NC(=O)c2ccccc2)c1C	i	0.03	i	i
COc1cccc(NC(=O)CSC2=NN3CCCC(=O)N=C3S2)c1	i	x	x	x
CC(C)(C)c1ccc(Cn2c(=N)n(CC(O)c3ccco3)c3ccccc32)cc1 (stereo not given)	i	x	x	x
CC1=C(C(=O)OC2CCCCC2)C(c2cccc([N+](=O)[O-])c2)NC(=O)N1 (stereo not given)	i	1.7	x	x
Cc1ccc(Oc2ccc(NC(=O)c3ccco3)cc2)cc1	i	14*	i	73%*	CHO-K1 ctr=-7;KCNQ1 pot spec=-30;KCNQ2 pot confirm=33*;Kir2-1 sel=-43;KCNQ2 W236L MoA=19%*
Oc1ccc(Br)cc1-c1cc(-c2ccco2)[nH]n1	i	x	x	x
O=C(O)c1cc(NN=Nc2cccc([N+](=O)[O-])c2)cc([N+](=O)[O-])c1	i	2.6	x	x
CCOc1ccc(N2C(=O)CC(NC3CCN(C(=O)c4ccc(F)cc4)CC3)C2=O)cc1 (stereo not given)	i	x	x	x
CS(=O)(=O)N(CC(=O)Nc1ccccc1Sc1ccccc1)c1cccc(Br)c1	i	18*	i	i	CHO-K1 ctr=-8;KCNQ1 pot spec=-6;KCNQ2 pot confirm=1.7*;Kir2-1 sel=-40;KCNQ2 W236L MoA=i
FC(F)(F)c1cccnc1Oc1ccc(C2=NCCS2)cc1	i	5.4*	i	i	CHO-K1 ctr=-34;KCNQ1 pot spec=30*;KCNQ2 pot confirm=13*;Kir2-1 sel=-21;KCNQ2 W236L MoA=i
Fc1ccccc1-c1nc(-c2ccc(Cl)cc2)no1	i	x	x	x
CCOc1ccc(C(=O)N/N=C/c2ccc(-c3ccc(S(=O)(=O)Nc4ncccn4)cc3)o2)cc1	i	1.6	x	x
O=C(Nc1ccccc1)C1=C[C@H](c2ccc(Br)cc2)C[C@H](OCc2ccc(CO)cc2)O1	i	x	x	x
O=C(NCc1nnnn1-c1ccc(F)c(F)c1)c1cc2ccccc2o1	i	x	x	x
CC1Cc2ccccc2N1S(=O)(=O)c1cccc(C(=O)N2CCN(c3ncccn3)CC2)c1 (stereo not given)	i	x	x	x

High-throughput results from PubChem BioAssay.
